From PubChem BioAssay AID1434 (Sanford-Burnham Center for Chemical Genomics, 2008) come the findings set out here.

“And” between values parts separate entries of the source, which are not always exact repeats. Equal entries are not always repeated. In all, about 220,000 compounds went through this assay and about 1,600 (0.73%) were called active.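 How the source made its calls: active means mean inhibition across duplicate retests at 20 µM reaching about 50% (limit read from the data); inactive means the rest, inconclusive results apart.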 The sample as a whole holds a higher share of actives than the screen did.

This assay has as its target Runt-related transcription factor 1 (Homo sapiens) + Core-binding factor subunit beta (Homo sapiens) (UniProt Q01196+Q13951). Briefly: disruptors of Runt domain/CBFb-SMMHC interaction – biochemical, FRET, Cerulean-Runt, Venus-CBFb-SMMHC, uHTS, primary screen (AID 1434).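 Further: 0% = DMSO wells and 100% = wells with excess untagged CBFb-SMMHC; inhibitors lower the FRET ratio by blocking Runt binding to CBFb-SMMHC.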 Conditions: Cerulean-Runt/Venus-CBFb-SMMHC FRET ratio 530/480, 1 h, at 20 µM, stronger effect = higher value.

Runt-related transcription factor 1 (Homo sapiens) + Core-binding factor subunit beta (Homo sapiens), sequence (Q01196 whole entry, looked up, the tested form may be a part): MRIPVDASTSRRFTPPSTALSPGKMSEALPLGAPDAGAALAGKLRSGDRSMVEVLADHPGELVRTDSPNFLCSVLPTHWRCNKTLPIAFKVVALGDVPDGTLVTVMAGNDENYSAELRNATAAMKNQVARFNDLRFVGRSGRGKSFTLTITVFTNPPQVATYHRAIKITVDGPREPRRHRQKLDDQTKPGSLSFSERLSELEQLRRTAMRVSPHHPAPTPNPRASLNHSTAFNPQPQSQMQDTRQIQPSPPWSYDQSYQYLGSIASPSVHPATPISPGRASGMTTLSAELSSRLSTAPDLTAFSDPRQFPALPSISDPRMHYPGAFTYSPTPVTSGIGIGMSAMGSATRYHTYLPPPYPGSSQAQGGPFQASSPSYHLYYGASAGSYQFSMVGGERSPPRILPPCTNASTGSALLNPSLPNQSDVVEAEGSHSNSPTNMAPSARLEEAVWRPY
Runt-related transcription factor 1 (Homo sapiens) + Core-binding factor subunit beta (Homo sapiens), sequence (Q13951 whole entry, looked up, the tested form may be a part): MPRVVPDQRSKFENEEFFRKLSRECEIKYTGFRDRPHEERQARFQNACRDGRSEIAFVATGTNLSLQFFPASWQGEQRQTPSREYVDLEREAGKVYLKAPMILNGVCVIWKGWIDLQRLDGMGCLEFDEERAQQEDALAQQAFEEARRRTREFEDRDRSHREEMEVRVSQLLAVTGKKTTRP

On to `Cc1cc(=O)oc2c(C(=O)c3ccccc3)c(OCC(N)=O)ccc12`, for which the inhibition is -4.4% (inactive).

As to `Fc1cc(F)c2nc(Nc3nc4c(F)cccc4s3)sc2c1`, the inhibition is 4.2% (inactive).

Turning to `CCOC(=O)C1CCN(C(=O)C2(NC(=O)Nc3cccc(F)c3)CCCCC2)CC1`, the inhibition was -6.4% (inactive).

As for `N#CC1=C(N)Oc2c(sc3ccccc23)C1c1ccco1` (stereo not drawn), the inhibition was 9.4% (inactive).

Take `CN(C)NC(=O)c1csnc1-c1c(Cl)cccc1Cl`: the inhibition is 6% (inactive).

With `Cc1ccnc(-n2sc3ccccc3c2=O)n1`, the inhibition was 54.6% (active). Besides, the inhibition (retest duplicate average) amounted to 58.2%.

`O=c1c2c(nc3cc(-c4cccc(Cl)c4)[nH]n13)CCCC2`: the inhibition is -1.8% (inactive).

Turning to `O=c1oc2cc(O)ccc2cc1-c1ccc(F)cc1`, the inhibition was 61.6% (active). The inhibition (retest duplicate average) worked out at 71.5%.

For `COc1ccc(-n2cnc3cc(C(=O)NC4CCCC4)ccc32)cc1`, the inhibition is 0.8% (inactive).

For the compound `CCOC(=O)Cc1csc(NC(=O)COc2ccc3c(C)cc(=O)oc3c2)n1`, the inhibition is -11.5% (inactive).

Turning to `CCO[C@H]1OC(C(=O)NCc2ccccc2)=C[C@@H](c2coc3ccccc3c2=O)[C@@H]1CCCO`, the inhibition was -0.8% (inactive).

For the compound `COC(=O)/C=C\C(=O)Nc1cccc([N+](=O)[O-])c1`, the inhibition was 56% (active). For the same compound, the inhibition (retest duplicate average) was found to be 62.5%.

As for `COc1ccc(CCNC(=O)c2ccco2)cc1`, the inhibition is -1.4% (inactive).

In the case of `NC(=O)COc1ccc2c3c(c(=O)oc2c1)CCCCC3`, the inhibition is -10.6% (inactive).

As to `COC(=O)CCCC1=CC2=CC(=O)C(C)(OC(=O)c3cccs3)C(=O)C2=CN1CC(C)C` (stereo not drawn), the inhibition was -2.8% (inactive).

As for `CCCCNC(=O)CCNC(=O)c1ccc(C(C)(C)C)cc1`, the inhibition is -0.2% (inactive).

Turning to `N#Cc1cnn2cc(CCN3CCOCC3)c(-c3ccc(F)cc3)nc12`, the inhibition is -1.8% (inactive).

For the compound `COc1ccc2oc(=O)c(C(=O)N3CCCC3)cc2c1`, the inhibition was 3.9% (inactive).

Consider `N/C(=N\OC(=O)CC1CCCCC1)c1ccccc1`, for which the inhibition is 3.7% (inactive).

In the case of `Cc1cc2nc(C(F)(F)F)cc(-c3cccs3)n2n1`, the inhibition is -2.5% (inactive).

For `COc1ccc2c(c1)CCc1cn3ncc(C#N)c3nc1-2`, the inhibition is 89.1% (active). Further, the inhibition (retest duplicate average) is 74.1%.

Consider `COc1cccc(OCCCN2CCCCCC2)c1`, for which the inhibition was -44.8% (inactive).

Regarding `COc1ccc(CCN(C)CCN2C(=O)c3ccccc3C2=O)cc1OC`, the inhibition is 6.2% (inactive).

Take `CC(=O)c1cc(C#N)c(N2CCCCC2)nc1C`: the inhibition is -1.4% (inactive).

As to `COc1ccc(CCNC(=O)CCn2c(=O)c3ccccc3n(CC(=O)NCC3CCCO3)c2=O)cc1OC` (stereo not drawn), the inhibition is -0.3% (inactive).

Consider `COCCCn1c(-c2cccs2)nc2nc3ccccc3nc21`, for which the inhibition is 87.7% (active). In addition, the inhibition (retest duplicate average) is 99.9%.

`CCOC(=O)C1CCN(CCC(=O)Nc2cccc(C)c2)CC1`: the inhibition was 0.1% (inactive).

On to `COc1ccc(CCN=C2SCC(=O)N2Cc2ccccc2)cc1OC`, for which the inhibition was -0.6% (inactive).

Take `O=C(COC(=O)/C=C/c1cccc(Cl)c1)NCCc1ccccc1`: the inhibition was 0.9% (inactive).

For the compound `Cc1c(CCOC(=O)c2cc([N+](=O)[O-])ccc2Cl)sc[n+]1CCCCS(=O)(=O)[O-]`, the inhibition was -0.3% (inactive).

`COC(=O)COc1ccc2oc(=O)cc(C)c2c1`: the inhibition is 0.6% (inactive).

Regarding `c1ccc(-c2cc3c(NCC4COc5ccccc5O4)ncnc3s2)cc1` (stereo not drawn), the inhibition is 8.3% (inactive).

As for `Cc1cc(Cl)ccc1NNC(=O)c1snnc1C`, the inhibition is -2.5% (inactive).

In the case of `CCc1ccc(C(=O)OCC(=O)NCC(F)(F)F)cc1`, the inhibition is -1.7% (inactive).

`O=C(Nc1nccs1)c1cc(S(=O)(=O)N2CCOCC2)c(Cl)cc1Cl`: the inhibition is -1% (inactive).

For the compound `COc1cccc2sc(Nc3nc(C)c(C(C)=O)s3)nc12`, the inhibition is 82.4% (active). Further, under “retest duplicate average”, the inhibition came out at 96.3%.

For the compound `CCOc1ccc2nc(NCCNS(=O)(=O)c3ccccc3)c(C#N)cc2c1`, the inhibition is 34% (inactive).

For the compound `N#C/C(C(=S)Nc1ccccc1)=C1/NN=C(N2CCOCC2)N1c1ccccc1`, the inhibition was 25.1% (inactive).

Regarding `CCOc1ccc(C(=O)NCCCN2CCCC2=O)cc1`, the inhibition was -3.7% (inactive).

With `CNC(=O)c1cc2c(ccc3ccccc32)oc1=N`, the inhibition was 82.8% (active). Also, for the setting “retest duplicate average”, the inhibition was found to be 162%.

Turning to `CCN1C(=O)/C(=C\N2CCN(c3ccccc3)CC2)SC1=S`, the inhibition is -1.5% (inactive).

For `CCN1CCc2nc(NC(=O)c3cc(F)c(F)cc3Cl)sc2C1`, the inhibition was 52.5% (active). For the same compound, the inhibition (retest duplicate average) was 76.5%.

Take `CCc1ccc2oc(=O)cc(CN3CCCCC3C)c2c1` (stereo not drawn): the inhibition was -0.5% (inactive).

For `C/C(N)=C(/C#N)C(=O)COC(=O)CNS(=O)(=O)c1ccc(C)cc1`, the inhibition is -1.2% (inactive).

For the compound `CCN(CC)c1ccc2cc(C(=O)O)c(=O)oc2c1`, the inhibition was 77.6% (active). Besides, the inhibition (retest duplicate average) came out at 71.5%.

Turning to `CN1OC(COC(=O)c2ccc(Cl)cc2)CC1c1ccccc1` (stereo not drawn), the inhibition was 3.2% (inactive).

With `Cc1nc(C(=O)Nc2ccc(Cl)cc2)sc1C1(C)CC(c2ccccc2)=NO1` (stereo not drawn), the inhibition was -2.6% (inactive).

Regarding `Cc1cc(=O)[nH]c(N/N=C/c2ccc3c(c2)OCCO3)n1`, the inhibition was -9.8% (inactive).

Regarding `O=C1c2ccccc2S(=O)(=O)N1CC(O)Cn1c2ccccc2c2ccccc21` (stereo not drawn), the inhibition is 4.1% (inactive).

For `CCCCN(CCCC)CC(O)Cn1c2ccccc2c(=O)c2ccccc21` (stereo not drawn), the inhibition is 81% (active). Besides, where the note is “retest duplicate average”, the inhibition was 70.6%.

`CCCn1c(=O)c2c(C(F)(F)F)cc(-c3cccs3)nc2n(CCC)c1=O`: the inhibition was 1.9% (inactive).

With `O=C(CCc1ccccc1)NNc1ccc(F)cc1`, the inhibition is -0.8% (inactive).

On to `COc1cccc(NC(=O)CN(C)C(=O)/C=C/c2cc(OC)ccc2OC)c1`, for which the inhibition is -3.2% (inactive).

Consider `Cc1nn(C)c(C)c1S(=O)(=O)N1CCC(CO)(Cc2ccc(Cl)cc2)CC1`, for which the inhibition is 2.4% (inactive).

On to `CNC(=O)c1cccc2nc3ccccc3nc12`, for which the inhibition was 9% (inactive).

Consider `CCC1=C(C(=O)OC)C(c2cc(OC)ccc2OC)C(C#N)=C(N)O1` (stereo not drawn), for which the inhibition was -8.1% (inactive).

As to `CC(C)OCCCNC(=O)c1cc(Sc2ccc(F)cc2)nc2ccccc12`, the inhibition was 0.5% (inactive).

`CCOC(=O)CCc1c(C)c(C#N)c2[nH]c3ccccc3n2c1=O`: the inhibition is -6.1% (inactive).

As to `COc1ccc(C2=NN(c3ccccc3)C(c3cccs3)C2)cc1` (stereo not drawn), the inhibition is 6% (inactive).

As to `Cc1cc(C)nc(SC2CCCCC2NS(=O)(=O)c2ccc(Cl)cc2)n1` (stereo not drawn), the inhibition is 2% (inactive).

In the case of `CC(=O)Oc1ccc2c(C)c(CC(C)O)c(=O)oc2c1` (stereo not drawn), the inhibition was 119% (active). In addition, where the note is “retest duplicate average”, the inhibition is 116%.

On to `O=c1c2ccccc2c(-c2ccccc2)nn1Cc1ccccc1`, for which the inhibition was 1.4% (inactive).

Take `CC(=O)c1sc(NC(=O)CCCOc2ccccc2C)nc1C`: the inhibition was 0% (inactive).

On to `CCCCCCc1cc2cc(-c3nnc(-c4ccccc4)o3)c(=O)oc2cc1O`, for which the inhibition was 80.9% (active). For the same compound, under “retest duplicate average”, the inhibition came to 146%.

Consider `c1ccc2cc3c(NCCN4CCOCC4)ccnc3cc2c1`, for which the inhibition is 78.2% (active). The inhibition (retest duplicate average) turned out to be 71.5%.

Consider `FC(F)(F)c1ccc(-n2cn[nH]c2=S)cc1`, for which the inhibition was 3.3% (inactive).

Take `Cc1ccccc1Cn1c(=O)[nH]c2ccccc21`: the inhibition was -2% (inactive).

In the case of `O=C(CSc1nc(O)c(Cc2ccccc2)c(=O)[nH]1)Nc1nc2c(s1)CCCC2`, the inhibition was 2.5% (inactive).

Turning to `c1ccc(-n2cccc2)c(N2CCCCC2)c1`, the inhibition was -0.7% (inactive).

Turning to `Cc1ccc(S(=O)(=O)Nc2ccc3ncccc3c2)cc1`, the inhibition was -1.3% (inactive).

`COc1ccc(/C=C2\SC(=S)N(CC(=O)NNC(=O)c3ccncc3)C2=O)cc1`: the inhibition is -217% (inactive).

As for `O=c1c(-c2ccccc2)coc2cc(O)ccc12`, the inhibition is -4.05% (inactive).

Regarding `O=C(Nc1ccc(Cl)cc1)Nc1nnc(/C=C/c2ccccc2)s1`, the inhibition is 6.5% (inactive).

As to `COc1ccc(N2CCN(C(=O)CSc3nc4cc(OC)c(OC)cc4cc3C#N)CC2)cc1`, the inhibition is 9.4% (inactive).

As to `COc1ccc(C2/C=C\CN(S(=O)(=O)c3cccs3)CC(=O)N2Cc2ccc(F)cc2)cc1` (stereo not drawn), the inhibition is 2.2% (inactive).

For `CCc1cccc2c(=O)c(C(=O)NCCCOC)c[nH]c12`, the inhibition is 1% (inactive).

In the case of `CCOC(=O)c1c(Cc2ccc(Cl)cc2)c[nH]c1C`, the inhibition is -2.1% (inactive).

Regarding `Cc1nc2c(c(=O)n1Cc1ccco1)c1nc3ccccc3nc1n2Cc1ccccc1`, the inhibition is 51.6% (active). Further, the inhibition (retest duplicate average) is 50.7%.

As for `Cc1ccc2c(CSc3nncs3)cc(=O)oc2c1`, the inhibition is -1% (inactive).

In the case of `Oc1ccc(Br)cc1C=Nc1ccc2[nH]ncc2c1`, the inhibition was 75.6% (active). The inhibition (retest duplicate average) turned out to be 86.7%.

In the case of `CSc1nnc(-c2ccncc2)n1CCCN1CCCC1=O`, the inhibition is 5.9% (inactive).

As for `COc1ccc(OC)c2[nH]c(=O)c(CCNC(=O)C(=O)c3c[nH]c4ccccc34)cc12`, the inhibition was 0.3% (inactive).

As for `CCN1C(=O)/C(=C2/Sc3ccccc3N2CCCS(=O)(=O)O)SC1=S`, the inhibition is 82.6% (active) and 93.8% (active). The inhibition (retest duplicate average) was 113% and 124%.

`CC(C)(C)C(=O)Nc1c(Br)c(C2CC2)nn1-c1ccccc1`: the inhibition is 2.4% (inactive).

Turning to `Cc1cc(C)c2nc(-c3ccco3)cc(C(=O)O)c2c1`, the inhibition is 21.4% (inactive).

Regarding `COCc1ccc(C(=O)N2CCc3c([nH]c4ccccc34)C2c2ccccn2)s1` (stereo not drawn), the inhibition is 2.3% (inactive).

`C=CCSc1nc(N)cc(=O)[nH]1`: the inhibition is 0.7% (inactive).

With `Nc1nc(CC(=O)CSc2ccc(Cl)cc2)nc(Nc2ccc(F)cc2)n1`, the inhibition is -7.5% (inactive).

For `CC(C)CCNC(=O)C1CCC(CNc2c(N3CCC(C)CC3)c(=O)c2=O)CC1` (stereo not drawn), the inhibition is -1.8% (inactive).

Consider `COc1ccc(CCNC2=C(Cl)C(=O)N(Cc3ccccc3)C2=O)cc1OC`, for which the inhibition is 92.2% (active). The inhibition (retest duplicate average) amounted to 70.6%.

`Cc1ccc(-c2nc3ccccc3[nH]c2=O)cc1`: the inhibition is 3.7% (inactive).

For the compound `CCOC(=O)C1=C(c2ccccc2)NC(=S)NC1c1ccc(Cl)cc1` (stereo not drawn), the inhibition was -1.3% (inactive).

Regarding `CCCc1cc(=S)n2c([nH]c3ccccc32)c1C#N`, the inhibition was 81.2% (active). The inhibition (retest duplicate average) is 153%.

In the case of `CN1C(=O)/C(=C/C=C2\SCCN2C)OC1=S`, the inhibition was 84.2% (active). Besides, the inhibition (retest duplicate average) was 79.9%.
